Measured values published in PubChem BioAssay (EPA / NIEHS).
Activity calls are given as the source filed them. The calls were made as follows: active = hit-call score of the fitted dose curve at least 0.9, where 1 is the maximum; inactive = score below 0.9.

What was measured:
Conditions in all cases: mRNA level, 48 h; actives raise or lower the signal
[1] = read-out: Cytochrome P450 (CYP1A2), CYP1A2 (gene 1544); test: LTEA_HepaRG_CYP1A2: Life Technologies and Expression Analysis (LTEA) Assay for Cytochrome P450 (CYP1A2) using HepaRG (AID 2283479)
In short: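 CYP1A2 transcript induction or loss, quantified by Fluidigm qRT-PCR against three housekeeping genes, was fitted bidirectionally against 0.5% DMSO controls. Human HepaRG cells received eight half-log concentrations from 100 uM over 48 h.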

[2] = read-out: cysteine-aspartic acid protease (CASP8), CASP8 (gene 841); test: LTEA_HepaRG_CASP8: Life Technologies and Expression Analysis (LTEA) Assay for cysteine-aspartic acid protease (CASP8) using HepaRG (AID 2283480)
In short: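 CASP8 transcript measured by TaqMan qRT-PCR with ACTB/GAPDH/POLR2A normalization, after 48 h chemical exposure of HepaRG cells in serum-free induction medium. Eight concentrations, top 100 uM, half-log steps, 0.5% DMSO vehicle; fits in both directions versus DMSO.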

[3] = read-out: Cytochrome P450 (CYP2B6), CYP2B6 (gene 1555); test: LTEA_HepaRG_CYP2B6: Life Technologies and Expression Analysis (LTEA) Assay for Cytochrome P450 (CYP2B6) using HepaRG (AID 2283481)
In short: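 HepaRG cells plated 48 h, switched to serum-free induction medium, then dosed 48 h (8 points, half-log from 100 uM, 0.5% DMSO). RNA isolated; CYP2B6 expression measured by qRT-PCR; gain or loss fitted relative to DMSO.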

[4] = read-out: Cytochrome P450 2C19 (Homo sapiens) (UniProt P33261); test: LTEA_HepaRG_CYP2C19: Life Technologies and Expression Analysis (LTEA) Assay for CYP2C19 using HepaRG (AID 2283482)
In short: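 Transcript levels of CYP2C19 were quantified by qRT-PCR after HepaRG cells were treated for 48 hours with test chemicals up to 100 uM (eight half-log concentrations, 0.5% DMSO vehicle). Gain or loss of signal was fitted relative to DMSO.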

CYP2C9 (gene 1559) = test: LTEA_HepaRG_CYP2C9: Life Technologies and Expression Analysis (LTEA) Assay for CYP2C9 using HepaRG (AID 2283484)
In short: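 CYP2C9 transcript level, quantified by TaqMan qRT-PCR against three housekeeping genes, was fitted bidirectionally relative to 0.5% DMSO. HepaRG cultures were treated 48 h, in duplicate, at eight half-log concentrations topping at 100 uM.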

CYP2E1 (gene 1571) = test: LTEA_HepaRG_CYP2E1: Life Technologies and Expression Analysis (LTEA) Assay for CYP2E1 using HepaRG (AID 2283485)
In short: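 Assay uses 48 h exposure of HepaRG hepatic cells, eight concentrations to 100 uM. Expression of CYP2E1 is quantified by TaqMan qRT-PCR with ACTB, GAPDH and POLR2A normalization; curves fitted in both directions relative to vehicle.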

CYP4A11 (gene 1579) = test: LTEA_HepaRG_CYP4A11: Life Technologies and Expression Analysis (LTEA) Assay for CYP4A11 using HepaRG (AID 2283486)
In short: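 HepaRG, 48 h chem exposure, 8 conc (100 uM top, half-log), 0.5% DMSO vehicle; qRT-PCR readout, housekeeping-gene normalized; bidirectional curve fit vs DMSO baseline.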

[5] = read-out: Cytochrome P450 3A4 (Homo sapiens) (UniProt P08684); test: LTEA_HepaRG_CYP3A4: Life Technologies and Expression Analysis (LTEA) Assay for CYP3A4 using HepaRG (AID 2283487)
In short: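 Differentiated HepaRG cells in serum-free induction medium exposed in duplicate for 48 h to 8 half-log concentrations up to 100 uM in 0.5% DMSO. CYP3A4 mRNA measured by qRT-PCR normalized to ACTB, GAPDH and POLR2A; bidirectional fit versus DMSO.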

[6] = read-out: DNA damage-inducible transcript 3 (DDIT3), DDIT3 (gene 1649); test: LTEA_HepaRG_DDIT3: Life Technologies and Expression Analysis (LTEA) Assay for DNA damage-inducible transcript 3 (DDIT3) using HepaRG (AID 2283488)
In short: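 Eight-point concentration-response (100 uM highest, half-log dilutions) in HepaRG, 48 h, duplicate wells. Endpoint: qRT-PCR mRNA, normalized (ACTB, GAPDH, POLR2A), bidirectional fitting with DMSO as baseline.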

[7] = read-out: Pro-epidermal growth factor (Homo sapiens) (UniProt P01133); test: LTEA_HepaRG_EGF: Life Technologies and Expression Analysis (LTEA) Assay for Epidermal growth factor (EGF) using HepaRG (AID 2283489)
In short: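 HepaRG, 48 h dosing, 100 uM top, half-log x8, 0.5% DMSO. Readout: TaqMan qRT-PCR (Fluidigm array), housekeeping-normalized. Gain or loss of signal fit vs DMSO.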

[8] = read-out: Early growth response protein 1 (EGR1) transcription factor, EGR1 (gene 1958); test: LTEA_HepaRG_EGR1: Life Technologies and Expression Analysis (LTEA) Assay for Early growth response protein 1 (EGR1) transcription factor using HepaRG (AID 2283490)
In short: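 EGR1 transcript levels quantified by qRT-PCR (Fluidigm arrays) against three housekeeping genes after 48 h chemical exposure of HepaRG cells. Eight-point half-log series topping at 100 uM, 0.5% DMSO vehicle, analyzed for gain or loss.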

[9] = read-out: Ezrin (EZR), EZR (gene 7430); test: LTEA_HepaRG_EZR: Life Technologies and Expression Analysis (LTEA) Assay for Ezrin (EZR) using HepaRG (AID 2283491)
In short: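 Differentiated human HepaRG cells, 48 h after plating, were exposed in serum-free induction medium for 48 hours to eight half-log concentrations up to 100 uM in 0.5% DMSO. EZR mRNA was measured by TaqMan qRT-PCR, normalized to ACTB, GAPDH and POLR2A, and fitted bidirectionally against DMSO.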

[10] = read-out: Cytochrome P450 3A7 (Homo sapiens) (UniProt P24462); test: LTEA_HepaRG_CYP3A7: Life Technologies and Expression Analysis (LTEA) Assay for CYP3A7 using HepaRG (AID 2283492)
In short: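 Human HepaRG liver cells, 48 h post-plating, switched to serum-free induction medium and exposed in duplicate for 48 h. Dosing: 100 uM top, half-log dilutions, 8 points, 0.5% DMSO vehicle. Read-out: CYP3A7 mRNA, gain or loss fitted against DMSO baseline.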

CYP3A5 (gene 1577) = test: LTEA_HepaRG_CYP3A5: Life Technologies and Expression Analysis (LTEA) Assay for CYP3A5 using HepaRG (AID 2283493)
In short: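 Readout was CYP3A5 mRNA by qRT-PCR. HepaRG cultures were exposed for 48 h in serum-free induction medium to chemicals at up to 100 uM, and responses were fitted in both directions relative to DMSO vehicle.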

[11] = read-out: Fatty Acid-Binding Protein 1 (FABP1), FABP1 (gene 2168); test: LTEA_HepaRG_FABP1: Life Technologies and Expression Analysis (LTEA) Assay for Fatty Acid-Binding Protein 1 (FABP1) using HepaRG (AID 2283494)
In short: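 FABP1 expression by TaqMan qRT-PCR, normalised to three housekeeping genes, in HepaRG cells after 48 h chemical treatment. Eight-point half-log series topping at 100 uM in 0.5% DMSO, duplicates; gain or loss fitted relative to vehicle.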

[12] = read-out: Cytochrome P450 4A22 (Homo sapiens) (UniProt Q5TCH4); test: LTEA_HepaRG_CYP4A22: Life Technologies and Expression Analysis (LTEA) Assay for Cytochrome P450 4A22 (CYP4A22) using HepaRG (AID 2283495)
In short: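 Readout is CYP4A22 transcript induction or loss, quantified by qRT-PCR and normalized to ACTB, GAPDH and POLR2A. Human HepaRG cells receive test chemicals for 48 h at eight half-log concentrations from 100 uM in 0.5% DMSO.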

[13] = read-out: Cytochrome P450 7A1 (Homo sapiens) (UniProt P22680); test: LTEA_HepaRG_CYP7A1: Life Technologies and Expression Analysis (LTEA) Assay for Cytochrome P450 7A1 (CYP7A1) using HepaRG (AID 2283496)
In short: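 Using 0.5% DMSO as vehicle and baseline, chemicals were tested in duplicate over an 8-point range from 100 uM on HepaRG cells for 48 h; qRT-PCR signals were normalised to ACTB, GAPDH and POLR2A.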

[14] = read-out: Glutathione S-Transferase (GSTA2), GSTA2 (gene 2939); test: LTEA_HepaRG_GSTA2: Life Technologies and Expression Analysis (LTEA) Assay for Glutathione S-Transferase (GSTA2) using HepaRG (AID 2283497)
In short: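 GSTA2 transcript levels came from Fluidigm TaqMan qRT-PCR normalized to three housekeeping genes, fitted in both directions against DMSO. HepaRG cultures received chemicals for 48 h in serum-free induction medium (0.5% DMSO), 8 half-log concentrations up to 100 uM, duplicate.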

[15] = read-out: Glutamate-cysteine ligase catalytic (GCLC), GCLC (gene 2729); test: LTEA_HepaRG_GCLC: Life Technologies and Expression Analysis (LTEA) Assay for Glutamate-cysteine ligase catalytic (GCLC) using HepaRG (AID 2283498)
In short: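 Expression by TaqMan qRT-PCR, normalized to three housekeeping genes (ACTB, GAPDH, POLR2A), with up- or down-regulation fitted against DMSO. HepaRG cells dosed in duplicate for 48 h with 8 half-log concentrations up to 100 uM, vehicle 0.5% DMSO.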

[16] = read-out: growth arrest and DNA damage 45 (GADD45G), GADD45G (gene 10912); test: LTEA_HepaRG_GADD45G: Life Technologies and Expression Analysis (LTEA) Assay for growth arrest and DNA damage 45 (GADD45G) using HepaRG (AID 2283499)
In short: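 Gain or loss of GADD45G mRNA, quantified by TaqMan qRT-PCR against three housekeeping genes, is fitted in both directions relative to 0.5% DMSO. Human HepaRG cultures receive test chemical for 48 h at up to 100 uM.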

Measured: AC50

Chain of Cytochrome P450 3A7 (Homo sapiens) (P24462 whole entry, looked up): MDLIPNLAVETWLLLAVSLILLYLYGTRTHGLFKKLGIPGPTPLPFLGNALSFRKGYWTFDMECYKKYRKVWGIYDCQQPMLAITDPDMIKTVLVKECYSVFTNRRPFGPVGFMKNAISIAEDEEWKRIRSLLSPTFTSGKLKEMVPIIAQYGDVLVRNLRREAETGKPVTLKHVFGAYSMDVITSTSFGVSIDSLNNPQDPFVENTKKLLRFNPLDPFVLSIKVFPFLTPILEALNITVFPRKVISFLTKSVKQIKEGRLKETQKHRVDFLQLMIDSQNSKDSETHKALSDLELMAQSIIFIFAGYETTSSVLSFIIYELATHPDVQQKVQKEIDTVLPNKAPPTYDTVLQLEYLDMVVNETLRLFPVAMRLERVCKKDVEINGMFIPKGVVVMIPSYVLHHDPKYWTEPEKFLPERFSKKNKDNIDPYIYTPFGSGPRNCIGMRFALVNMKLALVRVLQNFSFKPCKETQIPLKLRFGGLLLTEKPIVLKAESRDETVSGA
Chain of Cytochrome P450 2C19 (Homo sapiens) (P33261 whole entry, looked up): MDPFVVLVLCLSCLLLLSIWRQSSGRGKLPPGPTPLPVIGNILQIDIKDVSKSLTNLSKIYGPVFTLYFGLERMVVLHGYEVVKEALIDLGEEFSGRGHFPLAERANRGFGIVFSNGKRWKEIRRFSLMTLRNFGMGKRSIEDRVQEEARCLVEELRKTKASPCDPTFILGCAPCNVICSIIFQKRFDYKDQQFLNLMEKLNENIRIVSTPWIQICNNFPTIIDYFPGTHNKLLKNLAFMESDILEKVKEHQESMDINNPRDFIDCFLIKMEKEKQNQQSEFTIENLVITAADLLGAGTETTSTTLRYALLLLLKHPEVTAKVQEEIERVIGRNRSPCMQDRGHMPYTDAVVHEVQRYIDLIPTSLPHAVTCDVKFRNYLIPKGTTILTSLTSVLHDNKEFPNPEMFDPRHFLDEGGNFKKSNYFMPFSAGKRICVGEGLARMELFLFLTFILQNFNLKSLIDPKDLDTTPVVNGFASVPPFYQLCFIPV
Chain of Cytochrome P450 3A4 (Homo sapiens) (P08684 whole entry, looked up): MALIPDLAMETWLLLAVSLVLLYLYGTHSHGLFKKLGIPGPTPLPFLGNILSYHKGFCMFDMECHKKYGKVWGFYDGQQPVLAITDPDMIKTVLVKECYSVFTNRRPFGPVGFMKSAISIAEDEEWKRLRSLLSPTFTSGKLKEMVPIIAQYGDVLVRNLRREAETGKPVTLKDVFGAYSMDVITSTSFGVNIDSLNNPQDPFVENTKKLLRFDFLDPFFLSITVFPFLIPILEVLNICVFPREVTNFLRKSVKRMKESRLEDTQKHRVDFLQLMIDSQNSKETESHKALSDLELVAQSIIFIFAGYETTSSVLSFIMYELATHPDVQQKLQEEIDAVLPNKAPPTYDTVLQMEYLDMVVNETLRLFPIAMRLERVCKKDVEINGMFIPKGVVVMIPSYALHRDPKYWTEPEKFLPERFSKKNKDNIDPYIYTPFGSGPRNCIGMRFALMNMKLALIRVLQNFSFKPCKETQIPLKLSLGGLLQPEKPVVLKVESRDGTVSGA

ClC1(Cl)C2(Cl)C3(Cl)C4(Cl)C(Cl)(Cl)C5(Cl)C3(Cl)C1(Cl)C5(Cl)C24Cl (configuration not stated)
active: [1] 15.8 µM | [3] 0.73 µM | [4] 3.41 µM | CYP2E1 (gene 1571) 4.06 µM | CYP4A11 (gene 1579) 20 µM | [5] 4.01 µM | [10] 4.64 µM | [11] 3.49 µM
inactive: all other assays above

CCOP(=S)(OCC)SCSP(=S)(OCC)OCC
inactive: [2] | CYP2C9 (gene 1559) | CYP4A11 (gene 1579) | [6] | [7] | [8] | [9] | [14]
active: [1] 50 µM | [3] 13 µM | [4] 26.1 µM | CYP2E1 (gene 1571) 19.2 µM | [5] 12.5 µM | [10] 50 µM | CYP3A5 (gene 1577) 0.236 µM | [11] 12.1 µM | [12] 0.0742 µM | [13] 9.92 µM | [15] 0.0663 µM | [16] 1.49 µM

O=c1[nH]c(=O)[nH]c(=O)[nH]1
inactive: all assays above

CC(C)(C)c1cc(O)ccc1O
inactive: all assays above

C=C(C)C(=O)[O][Sn]([CH2]CCC)([CH2]CCC)[CH2]CCC
active: [1] 0.471 µM | [3] 2.33 µM | [4] 2.64 µM | CYP4A11 (gene 1579) 1.49 µM | [5] 2.52 µM | [6] 92.4 µM | [9] 93.5 µM | [10] 2.71 µM | CYP3A5 (gene 1577) 4.68 µM | [15] 4.01 µM | [16] 1.21 µM
inactive: [2] | CYP2C9 (gene 1559) | CYP2E1 (gene 1571) | [8] | [11] | [14]

CC(C)(OO)c1ccccc1
active: [1] 50 µM | [3] 22.9 µM
inactive: all other assays above

O=C(O)C(F)(F)C(F)(F)C(F)(F)C(F)(F)C(F)(F)C(F)(F)F
active: [3] 24.9 µM | [4] 0.576 µM | CYP4A11 (gene 1579) 18.6 µM | [10] 35 µM | [11] 22.5 µM | [12] 21.4 µM
inactive: all other assays above
